Source: PubChem BioAssay (National Center for Advancing Translational Sciences (NCATS))
HepG2 viability: qHTS for Inhibitors of TGF-b: Cytotox Counterscreen; HepG2 CAGA-GFP viability, ATP luminescence, 18 h; Potency, µM (highest dose often 46.1 µM), usual class: cytotoxic; 410,000 tested, 0.76% active
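CellTiter-Glo luminescence gave cytotoxicity after 18 hours at 37 degrees C. The cells were HepG2 CAGA-GFP in 1% FBS DMEM, stimulated with 500 pg/mL TGF-beta after compound addition. %Activity was normalised to no-cell wells (complete cell-killing) and DMSO (no toxicity), and curves were fitted and classified.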
ATXN viability: Viability Counterscreen for Primary qHTS for Inhibitors of ATXN expression. 400,000 tested, 0.49% active. S2 cells (HEK-293 line with an ATXN2-luciferase reporter) viability, CellTiter-Fluor protease fluorescence, 24 h. Potency, µM (doses to about 56.7 µM), hits mostly cytotoxic; further: nearly all actives have a fitted effect of over 40% in size
TGFb SMAD3 inh: qHTS for Inhibitors of TGF-b | Potency, µM (top dose mostly 46.1 µM), hits mostly inhibitors | 410,000 tested, 1.2% active | HepG2 CAGA-GFP TGF-b/SMAD3 reporter, GFP fluorescence, 18 h; TGF-beta stimulated, 500 pg/mL final; further: nearly all actives have a fitted effect of over 65% in size
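HEPG2 CAGA-GFP reporter cells (1000/well, DMEM with 1% FBS) received compounds, then recombinant TGF-beta at 500 pg/mL final for 18 hours at 37 degrees C. Per-cell GFP summed per well was normalised to unstimulated and stimulated DMSO controls before curve fitting.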
A549 viability: Nrf2 qHTS screen for inhibitors: counterscreen for cytotoxicity; A549 ARE-Fluc cells, CellTiter-Fluor viability, 18-24 h; 390,000 tested, 0.16% active; Potency, µM (doses to about 46 µM), usual class: inhibitors; AID 504648, 2011
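Cytotoxicity counterscreen: CellTiter-Fluor fluorescence was measured in A549 ARE_Fluc cells after 18-24 h of compound exposure in a concentration series. The subsequent BugLite luminescent read reports ARE-luciferase activity.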
Nrf2 inh: Nrf2 qHTS screen for inhibitors | 360,000 tested, 2.1% active | Potency, µM (doses to about 46 µM), usual class: inhibitors | A549 ARE-Fluc reporter, luciferase luminescence, 18-24 h; further: nearly all actives have a fitted effect of over 60% in size
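Cells were seeded and rested 2 h, then exposed to compounds for 18-24 h. CellTiter-Fluor was read first as a viability measure. BugLite was added 15 min before the final luminescent read of ARE-luciferase activity in A549 cells.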
ATXN2 expr inh: Primary qHTS for Inhibitors of ATXN expression; HEK-293 ATXN2-luciferase reporter, luminescence, 24 h; Potency, µM (top dose mostly 57 µM), most hits filed as inhibitors; 360,000 tested, 0.72% active; further: nearly all actives have a fitted effect of over 55% in size
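ATXN2-luciferase reporter cells (luciferase flanked by upstream and downstream ATXN2 gene portions) were treated 24 h at 37 °C with compounds at up to 57 uM. SteadyGlo luminescence gave expression; GF-AFC fluorescence gave viability.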
A number is an active result; – = inactive; ? = inconclusive; · = not tested or not shown; [ ] = remark or other dose. Most compounds without a hit are left out; they make up all but 3.8% or so of the library. The call rests on the fitted dose curve; in most records, active means well fitted curve in the direction sought with a large enough effect; inconclusive means small, poorly fitted or top-dose-only effect, or another doubt; inactive means no such curve, though single readings can be large; an effect the other way counts as inactive or inconclusive.

SMILES	HepG2 viability	ATXN viability	TGFb SMAD3 inh	A549 viability	Nrf2 inh	ATXN2 expr inh
CCOC(=O)N1CCC(NC(=O)c2ccc3c(c2)N(Cc2ccc(F)cc2)CCS3)CC1	–	?	–	–	26µM	?
COc1ccc(Cl)cc1NC(=O)Cn1c(=O)n(Cc2nc(C)no2)c(=O)c2ccccc21	–	·	–	–	–	·
COc1ccccc1C1CC(=O)Nc2cc3c(cc21)OCCO3 (centres undefined)	–	?	?	–	?	–
COc1ccc(S(=O)(=O)N2CCN(c3ccccn3)CC2)c(OC)c1	–	–	–	–	?	·
O=C(c1ccc2c(c1)OCCO2)N1CCN(c2nc(-c3cccs3)nc3ccccc23)CC1	·	·	·	–	?	·
CCN(Cc1ccccc1)C(=O)c1sc2nc3n(c(=O)c2c1C)CCCC3	–	·	–	–	23.1µM	·
CCC(C)NC(=O)c1cn(CC)c2ccc(S(=O)(=O)N3CCc4ccccc4C3)cc2c1=O (centres undefined)	–	?	?	–	23µM	?
CCCCN(C=O)c1c(CC)nc2c(OCC3CCCCC3)cccn12	–	?	13µM	·	·	?
COc1cc(NC(=O)CCc2nnc3ccc(N4CCCCC4)nn23)cc(OC)c1OC	–	–	–	–	?	–
C[C@H](CO)N1C[C@H](C)[C@@H](CN(C)S(=O)(=O)c2ccccc2)Oc2c(NC(=O)Nc3ccc4c(c3)OCO4)cccc2C1=O	–	?	–	–	–	–
Cc1ccc2c(c1)N(C)/C(=C/c1cccc[n+]1C)S2	11µM	–	–	?	6.5µM	?
FC(F)(F)c1cccc(-c2cc3nc(NC4CCCCC4)ccn3n2)c1	–	?	15.8µM	·	·	?
CCCCN1CC(c2nc3ccccc3n2CCCCOc2cc(C)cc(C)c2)CC1=O (centres undefined)	–	?	?	–	–	?
CC(=O)Nc1ccc(Nc2nc3ccc(C)cc3n3nnnc23)cc1	–	·	–	–	–	·
CCc1nnc2c(N3CCN(c4cccc(C)c4)C(C)C3)nc3ccccc3n12 (centres undefined)	–	·	–	–	?	·
Cc1ccc(-c2nc(NC(=O)c3nn(C)cc3[N+](=O)[O-])sc2C)cc1	–	?	?	?	18µM	?
CCC(Oc1ccc(F)cc1)C(=O)Nc1nc(-c2ccc(F)cc2)ns1 (centres undefined)	–	·	–	?	16µM	·
CCCCCCC(=O)NC(Nc1ccc(S(N)(=O)=O)cc1)C(Cl)(Cl)Cl (centres undefined)	–	–	?	–	–	–
COc1ccc([C@H]2CC(=O)C=C(c3ccc(Cl)c(C(F)(F)F)c3)C2)cc1OC	–	?	?	?	16.4µM	?
O=C(CNc1cccc(S(=O)(=O)N2CCCC2)c1)Nc1cccc(Br)c1	–	?	?	–	21µM	–
NC(=O)c1ccccc1NC(=O)c1ccccc1Cl	–	–	–	–	–	·
CCOc1ccc(NC2=CC(=O)C(=O)c3ccccc32)cc1	–	?	4.5µM	?	?	–
CC1CCN(c2nc3ccc(C(=O)O)cc3s2)CC1	–	–	–	–	?	2.2µM
O=C(N/N=C/c1cc(Cl)ccc1O)c1ccc(Br)cc1	–	–	–	–	?	4.5µM
Cc1cc2c(s1)c1cnn(Cc3c(F)ccc(F)c3F)c(=O)c1n2C	·	·	·	–	–	·
SMILES	HepG2 viability	ATXN viability	TGFb SMAD3 inh	A549 viability	Nrf2 inh	ATXN2 expr inh
O=C(O)c1ccc2nc(-c3ccccc3)sc2c1	–	–	–	–	?	8.9µM
Cc1ccc(NC(=O)c2sc3nc4c(c(-c5ccco5)c3c2N)CCC4)cc1	–	?	–	–	18µM	–
CCC[C@@H](C=O)NC(=O)[C@H](CC(C)C)NC(=O)[C@H](CC(C)C)NC(=O)OCc1ccccc1	·	·	·	·	·	1.5µM
CCOC(=O)N1CCN(C2=C(NS(=O)(=O)c3ccc(C)cc3)C(=O)c3ccccc3C2=O)CC1	–	32µM	22µM	–	–	·
COc1ccc(CCN2C(=O)CSC2c2ccc(OC)c(OC)c2)cc1OC (centres undefined)	–	–	–	–	?	–
O=C(Oc1cccc2c(O)cccc12)c1ccccc1	–	?	14µM	–	–	–
Cc1nc2ccc(C(=O)N(C)Cc3ccccc3)cn2c1N(C)C(=O)CCc1ccccc1	–	–	–	·	·	–
Nc1ccc(-c2cnc(N)c(C(=O)c3cccnc3)n2)cn1	–	?	7.9µM	?	15µM	?
Cc1ccc(N2CCN(/N=C/c3cccnc3)CC2)cc1	–	–	–	–	?	?
Cc1ccccc1C(=O)c1cccn1CC(=O)N1CCCCC1	–	–	–	–	–	·
O=C(NCCn1cc(SCc2ccccc2F)c2ccccc21)c1cccs1	–	?	10µM	–	?	?
Cn1c(N2CCOCC2)c(/C=N/OC(=O)c2ccc(F)cc2)c2ccccc21	–	?	–	–	0.65µM	?
C/C=C(\C)C(=O)NCCN1C2=NC[C@H](Cc3ccccc3)N2C[C@H]1Cc1ccc(O)cc1	–	–	–	–	–	–
CCc1nnc(N2CCN(c3ncnc4c3oc3ccccc34)CC2)s1	–	–	–	–	10µM	–
CC(C)c1ccc(Nc2cc(C(=O)NCCCN(C)Cc3ccccc3)c3ccccc3n2)cc1	–	·	–	–	·	·
CCc1ccc(C(=O)COC(=O)c2ccc(Cl)nc2)cc1	–	–	–	–	–	–
COc1ccc(S(=O)(=O)N2CCN(CCc3ccccc3)CC2)c(OC)c1	–	–	–	–	16µM	?
O=C(N/N=C/c1cc([N+](=O)[O-])ccc1Cl)c1cc(-c2ccccc2)nc2ccccc12	–	–	–	–	–	–
Cc1ccc(S(=O)(=O)N(C)C)cc1NC(=S)NC(C)CCCC(C)C (centres undefined)	–	–	18µM	–	?	–
CCn1c(-c2ccc(S(=O)(=O)N3CCOCC3)cc2)csc1=Nc1ccc(C)c(Cl)c1	–	·	–	–	?	·
COc1ccccc1NC(=O)CSc1nnc(NC(=O)NC2CCCCC2)s1	–	·	17.8µM	–	·	·
CCC1CN(C(=O)N2CCC(C(=O)NCCc3ccccc3Cl)CC2)c2cc(C)ccc2O1 (centres undefined)	–	·	11µM	–	?	·
Cc1ccc2nc(Cl)c(/C=C/C(=O)c3ccco3)cc2c1	–	–	13µM	–	?	–
